“And” between values parts separate entries of the source, which are not always exact repeats. Equal values may be shown once. This is part of a sample that, as a whole, favours compounds with a hit. Of some 83,000 tested, about 20% had one in any assay.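 Values shown are percent growth following 48 h exposure of cells in 96-well plates to a single concentration of compound; below 10 was considered active.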 A number with no mark means an inactive call. The source made the active and inactive calls. Starred links: 1 amine or outer side, 2 acyl side, 3 side chain; linkers in the order of their positions; H or OH if unused. Positions of bridges follow the written chain, without caps; N, C: chain ends. Non-standard residues stand in square brackets, D forms with d. Residues, ends and D or L forms follow the SMILES beside them. Chains are numbered I, II in the order given. Actinocin(9to1) = Cc1c2oc3c(C)ccc(C(=O)[*:1])c3nc-2c(C(=O)[*:2])c(N)c1=O; aThr = C[C@H](O)[C@H](N)C(=O)O; NMeV = CN[C@H](C(=O)O)C(C)C; Sar = CNCC(=O)O

The first assay has as its system NCI-H226 lung. Put plainly: NCI-60 one-dose screen, 48 h (100 = growth as untreated, 0 = no growth, -100 = all killed). Conditions: 0.0025 µM. The procedure:
Growth inhibition of the NCI-H226 human Non-Small Cell Lung tumor cell line is measured as a screen for anti-cancer activity. Cells are grown in 96 well plates and exposed to the test compound for 48 hours. Compounds are tested at a single concentration, which is 10^-5 M for most compounds. The reported endpoint is percent growth (GI% or GIPRCNT), where numbers from 0 - 100% represent growth inhibition, and numbers from -100% - 0 represent cell death. For example, a value of 40 represents 60% growth inhibition. A value of 0 means no net growth occurred over the course of the experiment. A value of -40 indicates 40% of cells at the beginning of the experiment died by the end of the experiment. A value of -100 means all cells are dead at the end of the experiment.
NCI-60 Human Tumor Cell Lines Screen was performed using the standard one-dose NCI protocol, which is described in more detail at https://dtp.cancer.gov/discovery_development/nci-60/default.htm.
Compounds with GIPRCNT values below 10 were considered active. Activity score was based on GIPRCNT using the following formula: […]
Score is 0 for GIPRCNT values of 100 or above, 50 for GIPRCNT values of 0, and 100 for GIPRCNT values of -100.
On to `Cc1c2oc3c(C)ccc(C(=O)N[C@@H]4C(=O)N[C@H](C(C)C)C(=O)N5CCC[C@H]5C(=O)N(C)CC(=O)N(C)[C@@H](C(C)C)C(=O)O[C@H]4C)c3nc-2c(C(=O)N[C@@H]2C(=O)N[C@H](C(C)C)C(=O)N3CCC[C@H]3C(=O)N(C)CC(=O)N(C)[C@@H](C(C)C)C(=O)O[C@H]2C)c(N)c1=O` (I: [aThr][dV]P[Sar][NMeV] / II: [aThr][dV]P[Sar][NMeV]; ester I:1-I:C, II:1-II:C; linker I:N-II:N via Actinocin(9to1)), for which the growth is 57.3%.

The assay is the same for the next values; noted with them: 10 µM.
Turning to `S=c1[nH]nc(Cc2ccccc2)c(=S)[nH]1`, the growth was 103%. Same read-out and setting: under `O=c1[nH]cc(F)c(=O)[nH]1` stands 85.2% and 94.1%; under `BrC/C=C/C[P+](c1ccccc1)(c1ccccc1)c1ccccc1`, 76.2%. `N#C/C(=C1C=C/C(=N\O)C(Cl)=C\1)c1ccccc1`: the growth was 87.8%.

On to `O=C(/C(=C/c1ccccc1)CBr)c1ccccc1`, for which the growth is 93%. Take `Cc1cc(NCCCN(C)C)c2ccc3c(ccc4c(NCCCN(C)C)cc(C)nc43)c2n1`: the growth was -56.6% (active). On the same count and under the same terms, under `CN(C)CCC(=O)c1c[nH]c2ccccc12` stands 105%; under `CCCCCCCCCCCCCCCCCN`, 111%; under `Cc1c2oc3c(C)ccc(C(=O)N[C@@H]4C(=O)N[C@H](C(C)C)C(=O)N5CCC[C@H]5C(=O)N(C)CC(=O)N(C)[C@@H](C(C)C)C(=O)O[C@H]4C)c3nc-2c(C(=O)N[C@@H]2C(=O)N[C@H](C(C)C)C(=O)N3CCC[C@H]3C(=O)N(C)CC(=O)N(C)[C@@H](C(C)C)C(=O)O[C@H]2C)c(N)c1=O` (I: [aThr][dV]P[Sar][NMeV] / II: [aThr][dV]P[Sar][NMeV]; ester I:1-I:C, II:1-II:C; linker I:N-II:N via Actinocin(9to1)), -12.4% (active). For the compound `Cc1cnc(/C=N\NC(N)=S)c2cccc(N)c12`, the growth was 4.78% (active). The same measure, in the same setting: under `COc1cc(C(C)(C)C)cc(OC)c1C(O)(c1c(OC)cc(C(C)(C)C)cc1OC)c1c(OC)cc(C(C)(C)C)cc1OC` stands -65.7% (active); under `CSc1ccc2c(c1)C(N1CCN(C)CC1)Cc1ccccc1S2` (stereo unspecified), 55.3%; under `CN1CCN(c2ccc3nc(-c4ccc5nc(-c6ccc(O)cc6)[nH]c5c4)[nH]c3c2)CC1`, 88.5%. The same measure, in the same setting: under `Nc1ccc2cc(Br)c3ccccc3c2c1` stands 59.4%.

The assay is the same for the next values; noted with them: 25 µM.
With `O=c1[nH]cc(F)c(=O)[nH]1`, the growth was 69.5%.

Source of the values: PubChem BioAssay (NCI).
